# Compounds with a hit are over-represented: about 1.1% of the library has one in this group of screens.
# PrPC surface inh: inhibitors of human cell surface prion protein PrPC, primary screen, cell-based, TR-FRET; Major prion protein (Homo sapiens), P04156; TR-FRET read-out; inhibition, % at 13.8 µM; 0.43% of 370,000 active; in the data active means inhibition above about 24%; further: 0% = median of the test wells and 100% = reference compound wells
# BJeLR viability: MLPCN primary cell-based screen for lethality selective to Ras in HRASV12 cells; BJeLR (HRASV12) viability, CellTiter-Glo ATP luminescence, 48 h; inhibition, % (concentration not given with the values); 0.17% of 300,000 active; AID 1554, 2009; in the data active means inhibition above about 50%
# MazEF act: activators of E. coli MazEF toxin-antitoxin RNase, primary screen, biochemical, fluorescence, uHTS; AID 504720, 2011; Endoribonuclease toxin MazF (Escherichia coli (strain K12)), P0AE70; activation, % at 20 µM; 0.32% of 350,000 active; FAM/BHQ RNA-DNA oligo cleavage fluorescence, 5 h; in the data active means activation above about 50%
# PrP 5UTR inh: inhibition of PrP 5' UTR reporter expression. inhibition, % (test concentration not listed). 0.35% of 340,000 active. AID 488862, 2010. cell-based PrP 5' UTR mRNA reporter, plate reader; in the data active means inhibition above about 52%; further: 0 = median of the neutral control wells
# PrPC TRFRET cf: confirmation of inhibitors of cell surface human prion protein, confirmation, cell-based, TR-FRET. shares compounds with PrPC surface inh. cell surface PrPC level. inhibition, % at 13.8 µM. 65% of 1,500 active. AID 743200, 2013; in the data active means inhibition above about 25%
# LD9 tox: cytotoxicity in LD9 cells, cytotoxicity control for cell surface PrPc inhibitor project, cell-based, luminescence, high throughput; inhibition, % at 13.8 µM; AID 743201, 2013; 29% of 1,500 active; luminescence viability; shares compounds with PrPC surface inh; in the data active means inhibition above about 9.5%
# Active calls of the source: *; · = no result given.
SMILES,PrPC surface inh,BJeLR viability,MazEF act,PrP 5UTR inh,PrPC TRFRET cf,LD9 tox
N#C/C(=C(/O)COC(=O)CSc1ccc(Cl)cc1)c1nc2ccccc2[nH]1,27*,3,23,-13,36*,63*
O=c1[nH]c(SCc2ccc(Cl)cc2)nc2ccsc12,4,-2,-13,·,·,·
O=C(O)CSc1ncnc2sc3c(c12)CCC3,47*,-1,5,2,50*,-5
Cn1cccc1[C@]1(O)C(=O)Nc2ccc(F)cc21,-2,·,·,·,·,·
CCCCOc1ccc(Br)cc1CSC(=N)N,25*,8,6,-17,4,21*
Cn1c(=O)cc(OCCCC(=O)Nc2cc(-c3cn[nH]c3)ccn2)c2ccccc21,35*,·,·,·,41*,24*
O=C(CSc1cnc2ccccc2n1)NC1CCCC1,33*,-4,2,-13,40*,-1
CNC(=O)COC(=O)/C=C/c1ccc(F)cc1,0,-18,-5,-9,·,·
CN1c2ccc(C#CC3CC3)cc2[C@@H]2[C@@H](CCN2C(=O)C2CCOCC2)[C@H]1CO,-3,·,·,·,·,·
COc1ccc(NC(=O)Nc2ccc3c(c2)C(=O)N([C@H](C)CO)C[C@H](C)[C@@H](CN(C)S(=O)(=O)c2cccs2)O3)cc1,9,·,0,-20,·,·
C=C(C)CSc1nnc(-c2cc(-c3ccc(OC)cc3)n[nH]2)n1N,3,·,·,·,·,·
Nc1ccc(Sc2ccc([N+](=O)[O-])cc2)cc1,-14,2,-4,-13,·,·
C[C@H](CO)N1C[C@H](C)[C@@H](CN(C)C(=O)Nc2ccc(N3CCN(C)CC3)cc2)OCc2cn(nn2)CCCC1=O,-7,·,·,·,·,·
COc1ccc(-c2nc3c(C)cc(Br)cn3c2Cc2cccc(Cl)c2)cc1OC,26*,·,·,·,62*,-5
CN(C)c1ccc(Nc2ncnc3ccc(Br)cc23)cc1,2,2,3,-5,·,·
N#Cc1c(SC(C(=O)O)c2ccccc2)nc2c(c1-c1cccs1)CCCC2 (stereo not drawn),52*,-2,1,-7,52*,-9
COCc1[nH]nc2c1C(c1ccc(OC)c(OC)c1)C(C#N)=C(N)O2 (stereo not drawn),-3,6,5,-12,·,·
N#CC1c2ccccc2-n2nncc2CN1Cc1cc(Cl)cc(Cl)c1 (stereo not drawn),68*,·,0,33,91*,98*
CC(C)[C@@H](NC(=O)OC(C)(C)C)c1cc(C(=O)c2c(-c3ccccc3)[nH]c3ccccc23)c(N)s1,41*,·,·,·,30*,-10
COC(=O)[C@]12C[C@H](CC(=O)NCC34CC5CC(CC(C5)C3)C4)C(=O)N(Cc3cccc4ccccc34)C1=C[C@H](COCc1ccccc1)O[C@@H]2C,0,·,·,·,·,·
COc1cccc(NC(=O)NC2CCCCN(Cc3ccc(C)cc3)C2=O)c1 (stereo not drawn),25*,·,·,·,16,-6
Brc1cc(Br)c2nc3c(cc2c1)CCC3,26*,-17,-16,-12,71*,1
Cc1cc2ccccc2n1CCNC(=O)Cc1ccccc1,27*,5,-27,-8,14,-4
COc1ccc(CN(C2CCCC2)S(=O)(=O)c2cc(Br)ccc2Br)c(OC)c1,1,·,·,·,·,·
COc1ccc(S(=O)(=O)N2CCOC23CCN(C(=O)c2ccc(Cl)cc2Cl)CC3)cc1,53*,11,-1,-16,47*,2
SMILES,PrPC surface inh,BJeLR viability,MazEF act,PrP 5UTR inh,PrPC TRFRET cf,LD9 tox
COC(=O)c1cc(-c2cccc(C(C)C)c2)c(=O)n2c1CCC2,9,·,·,·,·,·
COc1ccc(CC(=O)Nc2ccc(S(=O)(=O)NC(C)C)cc2)cc1,5,14,3,-6,·,·
COc1ccc(Cn2c(=O)[nH]c3cc(C(=O)NC4CCCC4)ccc3c2=O)cc1,-1,-8,-13,-16,·,·
CCOC(=O)CSc1nc(-c2ccccc2)nc2ccccc12,105*,-11,1,4,116*,3
C[C@@H]1[C@@H](Sc2ccccc2)CC(=O)O[C@@H]1c1ccc(-c2ccccc2)cc1,7,6,-3,-17,·,·
Cc1cc(C)c(S(=O)(=O)Nc2cccc(S(=O)(=O)N3CCOCC3)c2)c(C)c1,27*,0,2,-11,18,-10
Cc1ccccc1OCC(=O)N/N=C/c1cc2ccccc2nc1Cl,1,7,-4,-30,·,·
O=C(CSc1nncc2ccccc12)Nc1ccc(F)cc1,37*,-16,2,-16,48*,-5
Cn1c(=O)c2[nH]c(SCC(=O)NCCc3ccc(F)cc3)nc2n(C)c1=O,4,·,·,·,·,·
CC(NC1CCCCC1)C(O)C12CC3CC(CC(C3)C1)C2 (stereo not drawn),36*,1,11,-35,28*,2
CCC(NC(=O)Nc1nnc(C(F)(F)F)s1)(C(F)(F)F)C(F)(F)F,58*,28,3,-21,74*,54*
COc1ccccc1N1CCN(c2nc3ccccc3nc2C(C#N)C(=O)OC(C)C)CC1 (stereo not drawn),25*,4,-6,-12,2,6
CCCc1c(-c2ccc(F)cc2F)ncn1Cc1ccccc1OC,25*,·,·,·,7,9
c1ccc2[nH]c(CSc3ncnc4c3oc3ccccc34)nc2c1,29*,-14,-7,-100,26*,-1
C[C@@H]1ON(C)[C@H]2C[C@H]3c4[nH]c5c(-c6cccc(F)c6)cccc5c4CCN3C(=O)[C@@H]12,-17,·,·,·,·,·
Cc1cc(N2CCN(CC(C)(C)O)C[C@@H]2C)ccc1N1CCN(Cc2ccccc2)[C@@H](C)C1,-10,·,·,·,·,·
COc1ccc(C2CC(=O)C(c3ccc4ccccc4c3)=CN2Cc2ccccc2)cc1 (stereo not drawn),9,·,·,·,·,·
N/C(=N\OC(=O)c1cc(Br)ccc1Cl)c1ccccn1,-5,-3,4,-82,·,·
C[C@H]1CN(C(=O)OC(C)(C)C)CCN1c1ccc(N2CC[C@@H](O)C2)c(C#N)c1,8,·,·,·,·,·
CC(C)[C@H](NC(=O)c1cccs1)C(=O)N1CCC[C@H]1C(=O)NCc1ccccc1,5,·,·,·,·,·
CCCCCCCCN1C(=O)[C@@H](CC(=O)NCc2cccc(C(F)(F)F)c2)C[C@@]2(C(=O)OC)C1=C[C@H](C1CCCC1)O[C@@H]2C,-2,·,·,·,·,·
CCCCOCCCNC(=O)C[C@H]1C[C@@]2(C(=O)OC)C(=C[C@H](C(C)(C)C)O[C@@H]2C)N(Cc2ccccc2)C1=O,0,·,·,·,·,·
O=C(CCc1nc(-c2ccccc2F)no1)NCCc1ccccc1F,-6,·,·,·,·,·
CCc1cc2ccccc2nc1SCC(=O)Nc1cc(OC)c(OC)cc1C(=O)O,40*,2,-2,-24,5,-4
CC1C(OC(=O)CCC(=O)NC(C)(C)CO)O[C@H]2OC3(C)CC[C@H]4[C@H](C)CCC1C24OO3 (stereo partly drawn),33*,0,2,-30,33*,19*
O=C(Nc1ccc2c(c1)OCO2)c1ccc(Br)c(S(=O)(=O)N2CCCC2)c1,25*,-3,10,-23,21,7
